# Test results reported in PubChem BioAssay.
# Molecular target: Fibroblast growth factor 10 (Homo sapiens) (UniProt O15520)
# Assay: FGF10 binders on small-molecule microarrays, primary screen, biochemical, small-molecule microarray, 635 nm fluorescence (AID 1102)
# Conditions: FGF10 binding, fluorescence 635 nm, higher = more signal
# Chain of Fibroblast growth factor 10 (Homo sapiens) (O15520 whole entry, looked up): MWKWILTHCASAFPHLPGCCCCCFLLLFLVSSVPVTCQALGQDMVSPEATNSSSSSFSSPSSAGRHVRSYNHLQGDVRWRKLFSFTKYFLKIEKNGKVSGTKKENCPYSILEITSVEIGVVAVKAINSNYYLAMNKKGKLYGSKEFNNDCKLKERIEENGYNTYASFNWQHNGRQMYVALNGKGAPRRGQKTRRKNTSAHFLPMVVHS
row,SMILES,composite z-score
1,CCc1cc2c(nc1CC)CCN(CCC(C)=NOC(C)CN1CCCc3nc(C)c(C)cc31)C2 (stereo not drawn),1.04
2,Cc1ccc(S(=O)(=O)N[C@@H]2COC(=O)[C@H](C)COC(=O)CC=C[C@H]2C)cc1,0.66
3,O=C1C[C@@H](O)[C@@H](O)[C@@H]2[C@@H]3C(=O)N(Cc4ccc5c(c4)OCO5)C(=O)[C@@H]3CC[C@@H]12,0.715
4,CN1C(=O)[C@@]2(CCC(=O)OC(C)(C)C)N=C(c3ccc(OCCCO)cc3)O[C@H]2c2ccccc21,0.788
5,COCCOC(=O)N1C(=O)[C@@]2(c3cc(C#CC4(O)CCCCCC4)ccc31)[C@H](C(=O)N1CCN(c3ncccn3)CC1)[C@H]1C(=O)O[C@H](c3ccccc3)[C@H](c3ccccc3)N1[C@@H]2c1ccc(OCCO)cc1,1.18
6,CCOC(=O)[C@H](CC(C)C)NC(=O)CCC1CC(OC(=O)NCc2cccc3ccccc23)CC2(CCCC(COC(=O)NCCc3ccccc3OC)O2)O1 (stereo partly drawn),1
7,COC(=O)[C@H](C)NC(=O)CCC1CC(OC(=O)NCc2cccc3ccccc23)CC2(CCCC(COC(=O)NCCc3ccc(Cl)cc3)O2)O1 (stereo partly drawn),0.794
8,O[C@@H](Cc1ccccc1)[C@H]1C2C=CCCC(c3ccccc3)=C2CN1Cc1cccc(Cl)c1 (stereo partly drawn),0.653
9,O=C1[C@H]2[C@H]3[C@H](O)[C@H](O)CC(=NO[C@@H]4O[C@H](CO)[C@@H](O)[C@H](O)[C@H]4O)[C@@H]3CC[C@H]2C(=O)N1Cc1ccccc1,0.503
10,COCCOC(=O)N1C(=O)[C@@]2(c3cc(C#CCNC(N)=O)ccc31)[C@H](c1ccccc1OCCO)N1[C@H](c3ccccc3)[C@H](c3ccccc3)OC(=O)[C@H]1[C@@H]2C(=O)N1CCN(c2ncccn2)CC1,1.15
11,O=C1[C@H]2[C@H]3[C@H](O)[C@H](O)CC(=NO[C@@H]4O[C@H](CO)[C@@H](O)[C@H](O)[C@H]4O)[C@H]3CC[C@H]2C(=O)N1Cc1ccccc1,0.437
12,CC(C)(C)N1C(=O)[C@H]2[C@H]3[C@H](O)[C@H](O)CC(=NO[C@@H]4O[C@H](CO)[C@@H](O)[C@H](O)[C@H]4O)[C@@H]3CC[C@H]2C1=O,0.522
13,O=C1[C@H]2[C@H]3[C@H](O)[C@H](O)CC(=NO[C@@H]4O[C@H](CO)[C@@H](O)[C@H](O)[C@H]4O)[C@H]3CC[C@H]2C(=O)N1C1CCCCC1,0.0041
14,CC[C@@H](c1ccccc1)n1c(=O)n2n(c1=O)[C@H]1[C@H](O)[C@@H]3O[C@@H]3C(=NOCC(C)C)[C@H]1CC2,-0.0238
15,CCCC[C@@H](O)C1=C(C)C[C@H]2C(=O)N(Cc3ccccc3)C(=O)[C@H]2[C@H]1CO,0.264
16,CC(C)=C1C(=O)C(c2ccccc2)=C2CN3C(=O)N(CCc4ccccc4)C(=O)[C@]3(Cc3ccc(F)cc3)[C@H]21,-0.625
17,N#Cc1ccc(NN2C(C(O)c3cc(C(F)(F)F)cc(C(F)(F)F)c3)C=CC3C(=O)N(c4ccccc4)C(=O)C32)cc1 (stereo not drawn),1.03
18,[N-]=[N+]=NCc1ccccc1[C@@H]1OC(c2ccc(OCCCO)cc2)=N[C@]1(Cc1ccccc1)C(=O)N1CCOCC1,1
19,CC(CCN1CCCCc2nc(C)c(C)cc21)=NOC(C)CN1CCCCc2nc(C)c(C)cc21 (stereo not drawn),1.07
20,O=C(NN=C1C[C@@H](O)[C@@H](O)[C@@H]2[C@@H]3C(=O)N(c4cccc(Oc5ccccc5)c4)C(=O)[C@@H]3CC[C@H]12)OCc1ccccc1,-0.113
21,CCOC(=O)CCN1C(=O)[C@H]2[C@H]3[C@H](O)[C@H](O)CC(=O)[C@H]3CC[C@H]2C1=O,0.685
22,O=C1O[C@@H](c2ccccc2)[C@@H](c2ccccc2)N2[C@@H](c3ccc(OCCO)cc3)[C@]3(C(=O)Nc4ccc(C#CCCO)cc43)[C@@H](C(=O)N3CCCCCCC3)[C@H]12,1.22
23,c1ccc(C2NCCc3c2[nH]c2ccccc32)cc1 (stereo not drawn),0.269

# Tested on: glycogen synthase kinase-3 (GSK3A per assay name; protocol says GSK3B)
# Assay: GSK3 binders on small-molecule microarrays, primary screen, biochemical, small-molecule microarray, 635 nm fluorescence, GSK3A (AID 1103); further: the record names both GSK3A and GSK3B
# Conditions: small-molecule microarray binding, fluorescence 635 nm; higher = more signal
row,SMILES,composite z-score
1,COc1ccc([Si](C)(C)[C@H]2[C@H](CC(=O)N3CCC[C@H]3CO)O[C@@]3(C(=O)N(Cc4cccc(N5C(=O)COc6ccccc65)c4)c4ccccc43)[C@@H]2C)cc1,0.803
2,CC(=O)OC[C@H]1O[C@H](C#CCCCc2ccccc2)C=C[C@@H]1OC(C)=O,-0.0427
3,CC(C)[C@H](NC(=O)OC(C)(C)C)[C@@H](O)CC(=O)OC(C)(C)C,-1.38
4,COCCCNC(=O)[C@]1(CCC(=O)OC(C)(C)C)N=C(c2ccc(OCCCO)cc2)O[C@@H]1c1ccccc1N=[N+]=[N-],1.33
5,C[C@@H]1C=CCC(=O)OC[C@H](C)C(=O)N[C@@H](C)C(=O)OC1,0.252
6,COC(=O)[C@@]1(Cc2ccc(F)cc2)[C@H]2c3cc(C(=O)N(C)C)n(Cc4ccc(OC)c(OC)c4)c3C[C@H]2CN1C(=O)c1ccccc1,-1.21
7,CCCCCN1CC=CC23O[C@@H]4C=CCOC(=O)[C@@H]4[C@H]2C(=O)N(CCCCCCO)[C@@H]3C1=O (stereo partly drawn),-1.08
8,COc1ccc(O[C@H]2C=C[C@@H](c3ccccc3)O[C@@H]2COC(=O)CCC(C)=NO[C@H](C)c2cn([C@@H]3COC[C@H]3O)nn2)cc1,0.387
9,C#C[C@@H]1Oc2ccccc2S(=O)(=O)N2CCC[C@H]12,-0.859
10,CC(C)(C)OC(=O)CC[C@]1(C(N)=O)COC(c2ccc(OCCCO)cc2)=N1,0.977
11,COc1ccc(O[C@H]2C=C[C@@H](c3ccccc3)O[C@@H]2COC(=O)CCC(C)=NOC[C@@H](C)[C@H](OCc2ccccc2)C(C)C)cc1,-0.662
12,Cc1ccc(F)cc1S(=O)(=O)N[C@@H]1CCN(Cc2ccc(CC(C)C)cc2)C1,-1.12
13,CCc1cc2c(nc1CC)CCN(CCC(C)=NOC(C)CN1CCCc3nc(C)c(C)cc31)C2 (stereo not drawn),1.06
14,Cc1ccc(S(=O)(=O)N[C@@H]2COC(=O)[C@H](C)COC(=O)CC=C[C@H]2C)cc1,0.771
15,O=C1C[C@@H](O)[C@@H](O)[C@@H]2[C@@H]3C(=O)N(Cc4ccc5c(c4)OCO5)C(=O)[C@@H]3CC[C@@H]12,0.45
16,CN1C(=O)[C@@]2(CCC(=O)OC(C)(C)C)N=C(c3ccc(OCCCO)cc3)O[C@H]2c2ccccc21,1.33
17,COCCOC(=O)N1C(=O)[C@@]2(c3cc(C#CC4(O)CCCCCC4)ccc31)[C@H](C(=O)N1CCN(c3ncccn3)CC1)[C@H]1C(=O)O[C@H](c3ccccc3)[C@H](c3ccccc3)N1[C@@H]2c1ccc(OCCO)cc1,1.3
18,CCOC(=O)[C@H](CC(C)C)NC(=O)CCC1CC(OC(=O)NCc2cccc3ccccc23)CC2(CCCC(COC(=O)NCCc3ccccc3OC)O2)O1 (stereo partly drawn),1.03

row,SMILES,composite z-score
1,COC(=O)[C@H](C)NC(=O)CCC1CC(OC(=O)NCc2cccc3ccccc23)CC2(CCCC(COC(=O)NCCc3ccc(Cl)cc3)O2)O1 (stereo partly drawn),0.69
2,O[C@@H](Cc1ccccc1)[C@H]1C2C=CCCC(c3ccccc3)=C2CN1Cc1cccc(Cl)c1 (stereo partly drawn),0.913
3,O=C1[C@H]2[C@H]3[C@H](O)[C@H](O)CC(=NO[C@@H]4O[C@H](CO)[C@@H](O)[C@H](O)[C@H]4O)[C@@H]3CC[C@H]2C(=O)N1Cc1ccccc1,-0.817
4,COCCOC(=O)N1C(=O)[C@@]2(c3cc(C#CCNC(N)=O)ccc31)[C@H](c1ccccc1OCCO)N1[C@H](c3ccccc3)[C@H](c3ccccc3)OC(=O)[C@H]1[C@@H]2C(=O)N1CCN(c2ncccn2)CC1,0.375
5,O=C1[C@H]2[C@H]3[C@H](O)[C@H](O)CC(=NO[C@@H]4O[C@H](CO)[C@@H](O)[C@H](O)[C@H]4O)[C@H]3CC[C@H]2C(=O)N1Cc1ccccc1,0.656
6,CC(C)(C)N1C(=O)[C@H]2[C@H]3[C@H](O)[C@H](O)CC(=NO[C@@H]4O[C@H](CO)[C@@H](O)[C@H](O)[C@H]4O)[C@@H]3CC[C@H]2C1=O,0.869
7,O=C1[C@H]2[C@H]3[C@H](O)[C@H](O)CC(=NO[C@@H]4O[C@H](CO)[C@@H](O)[C@H](O)[C@H]4O)[C@H]3CC[C@H]2C(=O)N1C1CCCCC1,0.266
8,CC[C@@H](c1ccccc1)n1c(=O)n2n(c1=O)[C@H]1[C@H](O)[C@@H]3O[C@@H]3C(=NOCC(C)C)[C@H]1CC2,0.0344
9,CCCC[C@@H](O)C1=C(C)C[C@H]2C(=O)N(Cc3ccccc3)C(=O)[C@H]2[C@H]1CO,-0.0254
10,CC(C)=C1C(=O)C(c2ccccc2)=C2CN3C(=O)N(CCc4ccccc4)C(=O)[C@]3(Cc3ccc(F)cc3)[C@H]21,-0.643
11,N#Cc1ccc(NN2C(C(O)c3cc(C(F)(F)F)cc(C(F)(F)F)c3)C=CC3C(=O)N(c4ccccc4)C(=O)C32)cc1 (stereo not drawn),1.28
12,[N-]=[N+]=NCc1ccccc1[C@@H]1OC(c2ccc(OCCCO)cc2)=N[C@]1(Cc1ccccc1)C(=O)N1CCOCC1,1.29
13,CC(CCN1CCCCc2nc(C)c(C)cc21)=NOC(C)CN1CCCCc2nc(C)c(C)cc21 (stereo not drawn),1.33
14,O=C(NN=C1C[C@@H](O)[C@@H](O)[C@@H]2[C@@H]3C(=O)N(c4cccc(Oc5ccccc5)c4)C(=O)[C@@H]3CC[C@H]12)OCc1ccccc1,-0.281
15,CCOC(=O)CCN1C(=O)[C@H]2[C@H]3[C@H](O)[C@H](O)CC(=O)[C@H]3CC[C@H]2C1=O,0.765
16,O=C1O[C@@H](c2ccccc2)[C@@H](c2ccccc2)N2[C@@H](c3ccc(OCCO)cc3)[C@]3(C(=O)Nc4ccc(C#CCCO)cc43)[C@@H](C(=O)N3CCCCCCC3)[C@H]12,1.32
17,c1ccc(C2NCCc3c2[nH]c2ccccc32)cc1 (stereo not drawn),-0.704
